The record followed here is PubChem BioAssay (NCATS).

Records with an inconclusive call do not appear. Unmarked numbers belong to inactive results. Activity calls are given as the source filed them. The call rests on the fitted dose curve; in most records, active means well fitted inhibition curve with a large enough effect; inconclusive means small, poorly fitted or top-dose-only effect; inactive means flat fitted curve, though single readings scatter.
On the % scale 0 is the no-effect control and ±100 the full control effect; potency means the concentration at half of the fitted maximal effect.

A short description of the experiment: P-glycoprotein substrates identified in KB-8-5-11 adenocarcinoma cell line, qHTS therapeutic library screen (AID 1346987). Further: nearly all actives have a fitted effect of over 65% in size. Particulars: KB-8-5-11 (P-gp overexpressing) viability, CellTiter-Glo, 72 h; series mostly up to 44.5 µM; activity change, negative = cytotoxicity: at the top concentration. The method in brief:
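Human cervical adenocarcinoma KB-8-5-11 cells, selected in colchicine to over-express P-gp and assayed without it, were exposed for 72 h to titrated compounds. An ATP-based luminescent viability signal gave AC50.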
(Quantitative high-throughput screening tests each substance at several concentrations.)
For the molecule `CC(=O)O[C@@H]1[C@@H](OC(C)=O)[C@H](C)O[C@@H](O[C@H]2[C@@H]3C=CO[C@@H](O[C@@H]4O[C@H](CO)[C@@H](O)[C@H](O)[C@H]4O)[C@@H]3[C@@]3(CO)O[C@@H]23)[C@@H]1OC(=O)/C=C/c1ccccc1`, the “activity change, negative = cytotoxicity” value is 4.61% [at 17.3 µM].

Take `COc1ccc(-c2csc(NC(=O)[C@H]3CCCCN3S(=O)(=O)c3ccc(C)cc3)n2)cc1`: the “activity change, negative = cytotoxicity” value is -21%.

As for `c1ccc(-c2cnn3cc(-c4ccc(OCCN5CCOCC5)cc4)cnc23)cc1`, the Potency is 1.64 µM (active).

Turning to `O=C(NCCN1CCC(n2c(=O)[nH]c3ccccc32)CC1)c1cc2cc(F)ccc2[nH]1`, the “activity change, negative = cytotoxicity” value is -2.08%.

For the molecule `CC(=O)O[C@@H]1CC[C@@]2(C)C(CC[C@]3(C)C2[C@H](O)C=C2[C@H]4[C@@H](C)[C@H](C)CC[C@]4(C)CC[C@]23C)[C@@]1(C)C(=O)O` (some centres undefined), the “activity change, negative = cytotoxicity” value is -18.4% [at 17.3 µM].

`C/C=C(/CC[C@@H](C)[C@H]1CC[C@H]2C3=CC[C@H]4[C@H](C)[C@@H](O)CC[C@]4(C)[C@H]3CC[C@]12C)C(C)C`: the “activity change, negative = cytotoxicity” value was -18.2%.

Take `CCOC(=O)c1cnn(-c2ccccc2)c1NC(=O)c1cc2nc(-c3ccco3)cc(C(F)(F)Cl)n2n1`: the “activity change, negative = cytotoxicity” value was -0.285%.

Consider `CCC/C=C\C=C/CCc1cc(O)c([C@@H]2O[C@H](CO)[C@@H](O)[C@H](O)[C@H]2O)c(O)c1C(=O)OC`, for which the “activity change, negative = cytotoxicity” value is -5.96% [at 17.3 µM].

Turning to `CCCCCCCCCCCCCCCC(=O)OC[C@@H](COP(=O)([O-])OCC[N+](C)(C)C)OC(=O)CCCCCCCCCCCCCCC`, the “activity change, negative = cytotoxicity” value is 14.5%.

On to `O=C(Nc1ccc2[nH]nc(-c3ccncc3)c2c1)[C@@H]1CCN(CC(=O)N2CCN(c3ccc(-c4ncccn4)cc3)CC2)C1`, for which the “activity change, negative = cytotoxicity” value is -15.9%.

Consider `O=C(O)c1ccccc1[O-].O=C(O)c1ccccc1[O-].[Zn+2]`, for which the “activity change, negative = cytotoxicity” value was 12%.

Turning to `N[C@@H](C(=O)N[C@H]1C(=O)N2C(C(=O)O)=C(Cl)CC[C@H]12)c1ccccc1`, the “activity change, negative = cytotoxicity” value was -0.412%.

On to `O.O=C([O-])CC([S-])C(=O)[O-].[Au+].[Na+].[Na+]` (centres undefined), for which the “activity change, negative = cytotoxicity” value is -3.46%.

As to `O=C(CCl)Nc1cccc(NC2=NS(=O)(=O)c3ccccc32)c1`, the Potency was 18.4 µM (active).

Turning to `COc1cc(C(N)=O)nc(-c2ccccn2)c1O`, the “activity change, negative = cytotoxicity” value was -53.5%.

As to `COc1cc(C[C@@H]2NCCc3cc(O)c(O)cc32)cc(OC)c1OC`, the “activity change, negative = cytotoxicity” value was -7.13%.

As for `COc1ccc(C2NC(=S)N3C(c4ccc(OC)c(OC)c4)NC(=S)N23)cc1OC` (centres undefined), the “activity change, negative = cytotoxicity” value is 6.36%.

Turning to `CC(=O)OC1C(=O)C2C3OCC4=C3[C@@](C)(CC[C@@H]4O)CC[C@]2(C)[C@H]1C(C)C` (some centres undefined), the “activity change, negative = cytotoxicity” value is -6.73%.

Regarding `O=C(Nc1ccc(-c2ccnc(Nc3ccc(N4CCOCC4)cc3)n2)cc1)C1CCCN1` (centres undefined), the Potency was 14.6 µM (active).

For `Cn1c(CO)c(-c2ccccc2)c2cc([N+](=O)[O-])ccc21`, the “activity change, negative = cytotoxicity” value was -15.4%.

As to `C=C1C(=O)O[C@@H]2[C@H]3C(C)=CC(=O)C3=C(C)[C@@H](OC(=O)/C(C)=C\C)[C@H](O)[C@@H]12`, the “activity change, negative = cytotoxicity” value was -27.3%.

In the case of `CN1CCN(c2ccc(OC(F)(F)F)c(Nc3ncc4c(n3)-c3c(c(C(N)=O)nn3CCO)CC4)c2)CC1`, the Potency was 0.517 µM (active).

Take `COc1cc(C(=O)NCC2(N(C)C)CCCC2)cc(OC)c1OCc1ccccc1`: the “activity change, negative = cytotoxicity” value was -22.3%.

For `C=C[C@@]1(C)C=C2C(=O)C(O)=C3[C@](C)(C(=O)O)CC[C@@H]4C[C@]34[C@]2(O)C(=O)C1`, the Potency was 10.1 µM (active).

As to `CCC(C)C(=O)OC1C(C)C2(O)C(C=C(CO)CC3(O)C(=O)C(C)=CC32)C2C(C)(C)C12OC(=O)C(C)C` (centres undefined), the “activity change, negative = cytotoxicity” value is -25% [at 17.3 µM].

For `CCc1c[nH]c2ncnc(N3CC[C@](N)(CNC(=O)c4ccc(F)cc4F)C3)c12`, the “activity change, negative = cytotoxicity” value was -17.3%.

As for `CC1CC(=O)C2=C(C1)C1OC1C1(O)C2C(=O)c2cccc(O)c2C1O` (centres undefined), the outcome was inactive.

On to `CN[C@@H]1CCc2[nH]c3ccc(C(N)=O)cc3c2C1`, for which the “activity change, negative = cytotoxicity” value is 1.32%.

Turning to `C[C@@H]1C[C@H]2O[C@@]3(O[C@@H]2C(C)(C)O)C(O)[C@@]2(C)C4CCC5C(C)(C)[C@@H](O[C@H]6OC[C@H](O)[C@@H](O)[C@@H]6O)CC[C@@]56C[C@@]46CC[C@]2(C)C13` (some centres undefined), the “activity change, negative = cytotoxicity” value is 3.31% [at 17.3 µM].

For `Nc1ncnc2c1nc(Cl)n2C1OC2COP(=O)(O)OC2C1O` (centres undefined), the Potency is 1.46 µM (active).

Regarding `N#Cc1ccc(COC[C@H]2O[C@@H](n3c(NCc4ccc(Cl)c(Cl)c4)nc4c(N)ncnc43)[C@H](O)[C@@H]2O)cc1`, the “outcome” value is “inactive [at 17.3 µM]”.

`CCc1cc(C(N)=O)ccc1-n1nc(C(C)C)c2c(-n3cnc(-c4cnn(C)c4)c3)ccnc21`: the Potency was 3.66 µM (active).

For `Cc1ccc(C)c(NC(=O)[C@@H]2CCCN2S(=O)(=O)c2cccc3cccnc23)c1`, the “activity change, negative = cytotoxicity” value is -18.6%.

For the molecule `O=C(NCC1(N2CCN(c3ccccc3)CC2)CCOCC1)c1cccnc1Sc1ccccc1`, the “activity change, negative = cytotoxicity” value was -8.67%.

Consider `O=C[C@H](O)[C@@H](O)[C@H](O[C@H]1O[C@H](CO)[C@@H](O[C@H]2O[C@H](CO)[C@@H](O)[C@H](O)[C@H]2O)[C@H](O)[C@H]1O)[C@H](O)CO`, for which the “activity change, negative = cytotoxicity” value is -3.61%.

Turning to `O=C(O)CC(O)(CC(=O)O)C(=O)O`, the “activity change, negative = cytotoxicity” value is -13.5%.

As to `CCC(CC)C(=O)OC12C(OC(=O)C(C)C)C(C)C3(O)C(C=C(CO)CC4(O)C(=O)C(C)=CC43)C1C2(C)C` (centres undefined), the “activity change, negative = cytotoxicity” value is -15.3% [at 17.3 µM].

On to `CC(C)NC(=O)N1CC[C@H](N=C2Nc3cc(F)ccc3N(CC(F)F)c3ccc(Cl)cc32)C1`, for which the activity change, negative = cytotoxicity is -19.3% [at 9.29 µM].

Turning to `CCC(C)C(=O)OC12C(OC(C)=O)C(C)C3(O)C(C=C(CO)CC4(O)C(=O)C(C)=CC43)C1C2(C)C` (centres undefined), the “activity change, negative = cytotoxicity” value is -14.4% [at 17.3 µM].
